{"source": "the supplement of paper PMC11732987", "about": "“Enantioselective OTUD7B fragment discovery through chemoproteomics screening and high-throughput optimisation” (Communications Chemistry, 2025)", "assay_in_all_cases": "log2 ratio of Biotin-Ahx-Ub-VS probe labelling (fragment/DMSO); higher = less target engagement (more negative = stronger competition), active = hit call of the paper (q ≤ 0.05, log2 ratio ≤ -1)", "conditions_in_all_cases": "compound concentration: 200 uM; treatment time: 3 h", "key": {"ALG13": {"target": "T1, ALG13 (UniProt Q9NP73)", "T1 sequence (whole entry)": "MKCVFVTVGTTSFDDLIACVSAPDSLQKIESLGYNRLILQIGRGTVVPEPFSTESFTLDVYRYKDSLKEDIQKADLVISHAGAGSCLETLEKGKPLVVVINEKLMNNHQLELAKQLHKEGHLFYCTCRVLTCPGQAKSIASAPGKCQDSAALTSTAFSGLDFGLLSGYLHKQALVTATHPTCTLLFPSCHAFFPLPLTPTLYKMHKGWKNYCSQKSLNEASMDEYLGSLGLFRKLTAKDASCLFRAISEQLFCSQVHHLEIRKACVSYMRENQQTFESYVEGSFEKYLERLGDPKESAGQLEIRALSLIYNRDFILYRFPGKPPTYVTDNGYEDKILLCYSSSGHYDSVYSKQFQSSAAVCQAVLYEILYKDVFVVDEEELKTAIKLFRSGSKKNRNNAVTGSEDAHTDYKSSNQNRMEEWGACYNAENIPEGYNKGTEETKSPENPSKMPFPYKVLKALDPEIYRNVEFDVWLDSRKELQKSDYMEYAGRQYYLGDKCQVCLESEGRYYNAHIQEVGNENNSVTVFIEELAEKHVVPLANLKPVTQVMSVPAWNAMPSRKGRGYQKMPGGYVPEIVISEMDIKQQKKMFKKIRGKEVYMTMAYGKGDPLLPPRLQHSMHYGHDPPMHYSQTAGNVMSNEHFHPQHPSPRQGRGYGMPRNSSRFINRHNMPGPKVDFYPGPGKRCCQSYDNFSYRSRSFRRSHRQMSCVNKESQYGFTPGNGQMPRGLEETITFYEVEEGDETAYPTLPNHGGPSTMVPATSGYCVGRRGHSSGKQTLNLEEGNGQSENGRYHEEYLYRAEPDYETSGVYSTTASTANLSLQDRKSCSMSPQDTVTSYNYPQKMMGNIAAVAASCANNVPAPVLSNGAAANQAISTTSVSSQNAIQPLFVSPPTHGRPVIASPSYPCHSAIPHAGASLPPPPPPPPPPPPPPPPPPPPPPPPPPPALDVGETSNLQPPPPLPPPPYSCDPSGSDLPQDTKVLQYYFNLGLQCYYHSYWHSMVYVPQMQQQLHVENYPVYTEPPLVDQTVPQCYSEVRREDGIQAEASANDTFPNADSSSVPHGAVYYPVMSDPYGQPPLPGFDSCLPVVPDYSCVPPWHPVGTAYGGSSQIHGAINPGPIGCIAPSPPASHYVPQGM", "how_it_was_run": "(§1)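 Labelling with Biotin-Ahx-Ub-VS (0.5 µM final, 1 h) followed a 3 h triplicate treatment of HEK293T lysate (495 µg per sample, Tris/CHAPS/IGEPAL buffer with protease inhibitors) with fragment at 200 µM or vehicle. Labelled DUBs were NeutrAvidin-enriched, digested with LysC and trypsin, and run by diaPASEF LC-MS/MS. The values, average log2 fragment/vehicle ratios by unpaired t-test, come from global-median-normalised Spectronaut label-free quantities. Proteins with ≥2 unique peptides were used.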"}, "ATXN3": {"target": "ATXN3 (UniProt P54252)", "sequence (P54252 whole entry)": "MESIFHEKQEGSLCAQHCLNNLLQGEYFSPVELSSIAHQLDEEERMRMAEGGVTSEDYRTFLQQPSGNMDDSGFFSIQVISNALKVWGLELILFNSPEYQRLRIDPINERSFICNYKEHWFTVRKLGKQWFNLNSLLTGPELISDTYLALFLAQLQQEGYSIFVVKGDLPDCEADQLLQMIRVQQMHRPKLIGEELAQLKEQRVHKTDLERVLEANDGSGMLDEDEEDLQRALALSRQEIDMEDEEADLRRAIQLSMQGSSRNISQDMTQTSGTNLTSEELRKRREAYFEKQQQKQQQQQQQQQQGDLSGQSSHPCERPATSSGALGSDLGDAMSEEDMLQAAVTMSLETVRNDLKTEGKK", "how_it_was_run": "as §1"}, "BAP1": {"target": "T2, BAP1 (UniProt Q92560)", "T2 sequence (whole entry)": "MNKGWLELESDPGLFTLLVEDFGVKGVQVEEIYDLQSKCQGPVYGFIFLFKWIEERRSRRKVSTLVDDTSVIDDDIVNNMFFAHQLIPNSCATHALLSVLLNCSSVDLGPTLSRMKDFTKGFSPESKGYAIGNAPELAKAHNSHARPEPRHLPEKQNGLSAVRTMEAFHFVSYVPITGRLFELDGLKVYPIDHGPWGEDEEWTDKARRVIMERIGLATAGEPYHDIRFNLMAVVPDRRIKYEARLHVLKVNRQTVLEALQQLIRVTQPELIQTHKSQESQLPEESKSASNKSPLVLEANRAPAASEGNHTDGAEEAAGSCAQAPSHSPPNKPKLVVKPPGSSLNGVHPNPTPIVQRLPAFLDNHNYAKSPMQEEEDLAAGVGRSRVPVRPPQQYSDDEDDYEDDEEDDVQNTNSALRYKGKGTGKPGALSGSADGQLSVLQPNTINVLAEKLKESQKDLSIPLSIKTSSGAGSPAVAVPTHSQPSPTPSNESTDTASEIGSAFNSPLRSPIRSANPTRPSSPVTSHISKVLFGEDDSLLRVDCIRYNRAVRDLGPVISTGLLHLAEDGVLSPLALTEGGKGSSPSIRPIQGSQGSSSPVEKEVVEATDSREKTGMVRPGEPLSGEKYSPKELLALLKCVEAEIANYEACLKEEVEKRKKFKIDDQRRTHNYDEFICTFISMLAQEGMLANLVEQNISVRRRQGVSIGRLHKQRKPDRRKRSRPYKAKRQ", "how_it_was_run": "as §1"}, "EIF3F": {"target": "EIF3F (UniProt O00303)", "sequence (O00303 whole entry)": "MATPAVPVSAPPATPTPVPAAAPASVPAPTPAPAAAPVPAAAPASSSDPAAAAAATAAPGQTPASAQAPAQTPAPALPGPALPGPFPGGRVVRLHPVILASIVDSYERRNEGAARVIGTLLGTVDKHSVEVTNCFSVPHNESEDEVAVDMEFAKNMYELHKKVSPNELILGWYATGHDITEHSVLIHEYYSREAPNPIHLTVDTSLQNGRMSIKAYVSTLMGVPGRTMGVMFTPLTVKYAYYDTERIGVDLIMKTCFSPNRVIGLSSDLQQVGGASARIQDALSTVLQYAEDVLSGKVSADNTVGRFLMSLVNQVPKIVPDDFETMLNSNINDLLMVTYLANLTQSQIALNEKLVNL", "how_it_was_run": "as §1"}, "EIF3H": {"target": "EIF3H (UniProt O15372)", "sequence (O15372 whole entry)": "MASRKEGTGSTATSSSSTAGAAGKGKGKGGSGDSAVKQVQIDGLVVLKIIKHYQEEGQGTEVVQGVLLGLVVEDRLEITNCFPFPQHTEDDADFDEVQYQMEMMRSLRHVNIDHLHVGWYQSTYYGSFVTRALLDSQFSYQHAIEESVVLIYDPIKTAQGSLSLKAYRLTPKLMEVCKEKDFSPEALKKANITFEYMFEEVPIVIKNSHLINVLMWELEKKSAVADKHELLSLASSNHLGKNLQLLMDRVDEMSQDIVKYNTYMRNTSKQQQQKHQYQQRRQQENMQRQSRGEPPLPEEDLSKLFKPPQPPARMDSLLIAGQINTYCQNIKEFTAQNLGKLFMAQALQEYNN", "how_it_was_run": "as §1"}, "FAM105A": {"target": "T3, FAM105A (UniProt Q9NUU6)", "T3 sequence (whole entry)": "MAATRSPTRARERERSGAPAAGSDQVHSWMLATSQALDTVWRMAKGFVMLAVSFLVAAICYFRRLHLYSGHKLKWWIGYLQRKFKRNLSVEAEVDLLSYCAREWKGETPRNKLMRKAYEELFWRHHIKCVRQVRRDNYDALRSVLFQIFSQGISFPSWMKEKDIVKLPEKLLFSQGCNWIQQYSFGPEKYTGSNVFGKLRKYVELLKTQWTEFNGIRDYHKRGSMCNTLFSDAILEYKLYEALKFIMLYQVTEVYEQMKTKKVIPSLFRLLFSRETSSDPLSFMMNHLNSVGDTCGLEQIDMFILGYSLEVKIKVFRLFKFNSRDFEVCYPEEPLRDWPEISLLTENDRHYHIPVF", "how_it_was_run": "as §1"}, "OTUB1": {"target": "OTUB1 (UniProt Q96FW1)", "sequence (Q96FW1 whole entry)": "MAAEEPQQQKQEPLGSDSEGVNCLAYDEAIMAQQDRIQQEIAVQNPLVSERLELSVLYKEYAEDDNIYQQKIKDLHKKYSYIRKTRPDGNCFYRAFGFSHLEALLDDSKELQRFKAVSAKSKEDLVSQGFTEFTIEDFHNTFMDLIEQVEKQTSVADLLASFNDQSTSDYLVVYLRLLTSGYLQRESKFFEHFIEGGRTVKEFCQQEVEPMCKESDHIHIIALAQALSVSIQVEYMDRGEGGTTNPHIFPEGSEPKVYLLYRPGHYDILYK", "how_it_was_run": "as §1"}, "OTUD4": {"target": "T4, OTUD4 (UniProt Q01804)", "T4 sequence (whole entry)": "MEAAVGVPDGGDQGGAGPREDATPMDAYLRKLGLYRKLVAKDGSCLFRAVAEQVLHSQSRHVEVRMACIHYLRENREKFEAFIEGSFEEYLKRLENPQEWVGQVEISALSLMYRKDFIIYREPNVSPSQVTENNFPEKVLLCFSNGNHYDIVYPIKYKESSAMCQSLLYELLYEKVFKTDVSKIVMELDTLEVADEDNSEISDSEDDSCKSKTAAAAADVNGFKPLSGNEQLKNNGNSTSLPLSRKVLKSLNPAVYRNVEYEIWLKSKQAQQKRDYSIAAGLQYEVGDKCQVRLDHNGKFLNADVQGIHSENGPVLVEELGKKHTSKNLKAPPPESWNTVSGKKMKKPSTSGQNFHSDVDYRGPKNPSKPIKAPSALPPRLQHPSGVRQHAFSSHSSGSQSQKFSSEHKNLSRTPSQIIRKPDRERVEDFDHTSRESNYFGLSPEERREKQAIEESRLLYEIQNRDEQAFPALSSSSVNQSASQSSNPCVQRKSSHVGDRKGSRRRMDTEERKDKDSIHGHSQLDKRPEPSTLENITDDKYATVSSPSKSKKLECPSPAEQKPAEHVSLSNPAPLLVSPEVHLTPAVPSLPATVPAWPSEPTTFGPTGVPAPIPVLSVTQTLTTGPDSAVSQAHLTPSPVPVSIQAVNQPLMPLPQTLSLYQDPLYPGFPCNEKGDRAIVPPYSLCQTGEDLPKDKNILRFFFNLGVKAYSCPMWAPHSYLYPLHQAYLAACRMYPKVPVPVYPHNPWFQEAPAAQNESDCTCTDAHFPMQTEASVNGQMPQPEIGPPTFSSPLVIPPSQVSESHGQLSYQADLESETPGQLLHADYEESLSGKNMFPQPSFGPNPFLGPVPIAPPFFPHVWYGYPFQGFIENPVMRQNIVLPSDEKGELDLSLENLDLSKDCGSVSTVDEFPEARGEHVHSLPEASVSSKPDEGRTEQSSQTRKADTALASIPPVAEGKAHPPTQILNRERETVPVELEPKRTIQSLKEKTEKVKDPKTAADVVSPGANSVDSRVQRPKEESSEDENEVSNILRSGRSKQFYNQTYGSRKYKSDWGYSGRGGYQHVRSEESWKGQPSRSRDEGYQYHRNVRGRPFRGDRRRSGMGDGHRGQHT", "how_it_was_run": "as §1"}, "OTUD5": {"target": "T5, OTUD5 (UniProt Q96G74)", "T5 sequence (whole entry)": "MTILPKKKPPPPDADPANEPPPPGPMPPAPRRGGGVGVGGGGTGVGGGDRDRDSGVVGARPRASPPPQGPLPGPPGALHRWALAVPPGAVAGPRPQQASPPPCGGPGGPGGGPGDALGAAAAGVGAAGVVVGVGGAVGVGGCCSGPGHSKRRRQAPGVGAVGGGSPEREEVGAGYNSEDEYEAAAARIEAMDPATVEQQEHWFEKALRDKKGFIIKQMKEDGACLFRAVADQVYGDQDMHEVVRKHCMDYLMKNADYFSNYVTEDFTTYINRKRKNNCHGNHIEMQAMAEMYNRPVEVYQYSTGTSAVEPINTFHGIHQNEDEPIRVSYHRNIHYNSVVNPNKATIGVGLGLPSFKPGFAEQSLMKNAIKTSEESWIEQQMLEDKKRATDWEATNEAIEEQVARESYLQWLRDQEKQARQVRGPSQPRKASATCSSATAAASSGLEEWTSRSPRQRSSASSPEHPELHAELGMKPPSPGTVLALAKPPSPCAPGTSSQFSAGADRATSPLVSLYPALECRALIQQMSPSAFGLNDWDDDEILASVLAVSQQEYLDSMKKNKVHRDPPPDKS", "how_it_was_run": "as §1"}}, "note": "Values without a mark were called inactive.", "data": [{"molecule": "CC(NC(=O)CCl)c1cccc(Cl)c1", "note": "(centres undefined)", "values": [{"measurement": "log2 ratio of Biotin-Ahx-Ub-VS probe labelling", "setting": "ALG13", "result": 0.0326}, {"measurement": "log2 ratio of Biotin-Ahx-Ub-VS probe labelling", "setting": "ATXN3", "result": -0.401}, {"measurement": "log2 ratio of Biotin-Ahx-Ub-VS probe labelling", "setting": "BAP1", "result": "-3.17 (active)"}, {"measurement": "log2 ratio of Biotin-Ahx-Ub-VS probe labelling", "setting": "EIF3F", "result": 0.0315}, {"measurement": "log2 ratio of Biotin-Ahx-Ub-VS probe labelling", "setting": "EIF3H", "result": 0.0634}, {"measurement": "log2 ratio of Biotin-Ahx-Ub-VS probe labelling", "setting": "FAM105A", "result": -0.0535}, {"measurement": "log2 ratio of Biotin-Ahx-Ub-VS probe labelling", "setting": "OTUB1", "result": 0.0729}, {"measurement": "log2 ratio of Biotin-Ahx-Ub-VS probe labelling", "setting": "OTUD4", "result": -0.705}, {"measurement": "log2 ratio of Biotin-Ahx-Ub-VS probe labelling", "setting": "OTUD5", "result": -0.433}]}]}
